A number with no mark means an inactive call. Results filed as inconclusive are left out. A call without a number means that no potency is given here. The source made the active and inactive calls. Unless noted, calls come from the whole dose curve.
How the values were obtained:
[1] = Nuclear factor erythroid 2-related factor 2/antioxidant responsive element (Nrf2/ARE) small molecule agonists: qHTS cell viability counter screen in human keratinocytes (AID 1919968; active = well fitted curve in the direction sought with a large enough effect in the repeat runs; an effect the other way counts as inactive or inconclusive; note: nearly all actives have a fitted effect of over 55% in size)
How it was run: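 Measured as CellTiter-Fluor fluorescence, this readout tracks cytotoxicity in the same wells as the ARE-luciferase screen. HaCaT reporter cells (1,500/well) received compounds after a 5 h pre-incubation and were exposed for 23 h.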

[2] = Nuclear factor erythroid 2-related factor 2/antioxidant responsive element (Nrf2/ARE) small molecule agonists: luciferase reporter gene qHTS assay in human keratinocytes (AID 1919969); note: nearly all actives have a fitted effect of over 35% in size
[3] = target: Gonadotropin-releasing hormone receptor (Homo sapiens) (UniProt P30968); test: Human gonadotropin-releasing hormone receptor (GnRHR) small molecule agonists, calcium flux assay in GnRHR-HEK293 cells (AID 1920063); note: nearly all actives have a fitted effect of over 35% in size
Chain of Gonadotropin-releasing hormone receptor (Homo sapiens) (P30968 whole entry, looked up): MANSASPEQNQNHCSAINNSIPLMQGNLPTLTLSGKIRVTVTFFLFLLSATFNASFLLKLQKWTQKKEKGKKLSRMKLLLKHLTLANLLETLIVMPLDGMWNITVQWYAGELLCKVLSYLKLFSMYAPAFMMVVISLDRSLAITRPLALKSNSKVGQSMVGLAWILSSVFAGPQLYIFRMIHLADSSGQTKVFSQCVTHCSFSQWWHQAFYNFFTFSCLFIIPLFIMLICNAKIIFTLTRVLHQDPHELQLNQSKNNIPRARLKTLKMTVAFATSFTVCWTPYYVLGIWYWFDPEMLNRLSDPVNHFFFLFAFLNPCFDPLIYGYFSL
How it was run: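 Fluorescence kinetics (480 nm excitation, 540 nm emission; 3 min, 1 s steps) report calcium mobilisation in human GnRHR-HEK293 cells in agonist mode. Dye incubation: 1 h, 37 C.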

[4] = target: KiSS-1 receptor (Homo sapiens) (UniProt Q969F8); test: Human kisspeptin (KISS1R) small molecule agonists, calcium flux assay in KISS1R-HEK293 cells (AID 1920064; active = well fitted curve in the direction sought with a large enough effect in the repeat runs; an effect the other way counts as inactive or inconclusive)
Chain of KiSS-1 receptor (Homo sapiens) (Q969F8 whole entry, looked up): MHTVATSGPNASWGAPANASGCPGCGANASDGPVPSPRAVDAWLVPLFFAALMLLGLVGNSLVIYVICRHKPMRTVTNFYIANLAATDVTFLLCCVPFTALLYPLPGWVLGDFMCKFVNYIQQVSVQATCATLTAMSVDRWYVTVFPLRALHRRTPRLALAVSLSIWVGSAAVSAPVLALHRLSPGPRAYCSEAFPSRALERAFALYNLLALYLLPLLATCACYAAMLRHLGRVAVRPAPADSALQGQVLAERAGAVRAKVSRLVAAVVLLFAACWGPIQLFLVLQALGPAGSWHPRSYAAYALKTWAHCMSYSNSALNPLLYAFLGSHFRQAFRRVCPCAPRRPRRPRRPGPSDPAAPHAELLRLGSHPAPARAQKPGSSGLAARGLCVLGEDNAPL
How it was run: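 Measures KISS1R agonism through calcium-sensitive dye fluorescence in stably transfected HEK293 cells, read for 3 min after pin-tool compound delivery; 15-point titrations in triplicate.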

[5] = G protein-coupled receptor (GPCR) small molecule agonists, calcium flux assay: HEK293 wild type cell line counter screen (AID 1920065)
How it was run: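 Readout: fluorescence at 480 nm excitation/540 nm emission, sampled at 1 s intervals for 3 min. Cells had been cultured 18 h, then dye-loaded 1 h at 37 C before compound or ATP addition.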

[6] = p53 small molecule agonists, cell-based qHTS assay with human liver microsomes (AID 1963577);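 note: p53 response element beta-lactamase reporter cells with liver microsomes plus NADPH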
How it was run: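 HLM-supplemented p53RE-bla reporter assay: 16 h compound exposure at 37 C, microsomes and NADPH each 0.5 mg/mL final, read by fluorescence intensity.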

[7] = p53 small molecule agonists, cell-based qHTS assay with rat liver microsomes (AID 1963578)
How it was run: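 Quantitative HTS of the Tox21 10K library: p53RE-bla cells, rat liver microsomes plus NADPH at 0.5 mg/mL final each, 16 h at 37 C, beta-lactamase fluorescence detection.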

[8] = p53 small molecule agonists, cell-based qHTS assay with human liver microsomes: qHTS cell viability counter screen (AID 1963579); note: nearly all actives have a fitted effect of over 45% in size
How it was run: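 Viability of p53RE-bla cells is measured as CellTiter-Glo luminescence following a 16 h, 37 C incubation with compound, liver microsomes from human donors and NADPH.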

[9] = p53 small molecule agonists, cell-based qHTS assay with rat liver microsomes: qHTS cell viability counter screen (AID 1963580); note: nearly all actives have a fitted effect of over 45% in size
How it was run: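 Viability is assessed in parallel with the p53 reporter read: HCT-116 p53RE-bla cells receive compounds plus rat microsomes and NADPH (0.5 mg/mL final apiece), incubate 16 h at 37 C, and then CellTiter-Glo luminescence is recorded.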

[10] = p53 small molecule agonists, cell-based qHTS assay: qHTS cell viability counter screen (AID 1963581); note: nearly all actives have a fitted effect of over 45% in size; note: potency is the fitted concentration of half-maximal effect
How it was run: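 In the same plates used for the p53 bla reporter, HCT-116 cells given compounds for 16 h at 37 C received CellTiter-Glo; luminescence was recorded 30 min later at room temperature.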

[11] = p53 small molecule agonists, cell-based qHTS assay (AID 1963582; active = well fitted activation curve with a large enough effect in the signal ratio in the repeat runs, not every such curve was filed as active; the % refers to the signal ratio)
How it was run: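 Compounds are pin-transferred in DMSO onto p53RE-bla cells and incubated 16 h at 37 C. The B/G FRET beta-lactamase substrate is then applied for 2 h at RT and fluorescence recorded.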

[12] = cAMP Responsive Elements (CRE) small molecule agonists, cell-based qHTS assay (AID 1963590)
How it was run: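 Cell line: CRE-bla HEK 293T; medium DMEM/10% dialyzed FBS/0.1 mM NEAA/1 mM pyruvate/25 mM HEPES; 3 h compound exposure; beta-lactamase FRET readout after 2 h substrate loading at RT.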

[13] = cAMP Responsive Elements (CRE) small molecule antagonists, cell-based qHTS assay (AID 1963591; active = well fitted inhibition curve with a large enough effect in the signal ratio in the repeat runs, not every such curve was filed as active; the % refers to the signal ratio)
How it was run: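 Inhibition of NKH477-driven (0.25 uM final) CRE-beta-lactamase signal in HEK293T cells, 3 h compound exposure at 37 °C, detected by FRET substrate fluorescence.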

[14] = target: Beta-2 adrenergic receptor (Homo sapiens) (UniProt P07550); test: Adrenergic beta2 receptor (ADRB2) small molecule antagonists, cell-based qHTS assay (AID 1963592); note: series mostly up to about 92 µM; nearly all actives have a fitted effect of over 50% in size
Chain of Beta-2 adrenergic receptor (Homo sapiens) (P07550 whole entry, looked up): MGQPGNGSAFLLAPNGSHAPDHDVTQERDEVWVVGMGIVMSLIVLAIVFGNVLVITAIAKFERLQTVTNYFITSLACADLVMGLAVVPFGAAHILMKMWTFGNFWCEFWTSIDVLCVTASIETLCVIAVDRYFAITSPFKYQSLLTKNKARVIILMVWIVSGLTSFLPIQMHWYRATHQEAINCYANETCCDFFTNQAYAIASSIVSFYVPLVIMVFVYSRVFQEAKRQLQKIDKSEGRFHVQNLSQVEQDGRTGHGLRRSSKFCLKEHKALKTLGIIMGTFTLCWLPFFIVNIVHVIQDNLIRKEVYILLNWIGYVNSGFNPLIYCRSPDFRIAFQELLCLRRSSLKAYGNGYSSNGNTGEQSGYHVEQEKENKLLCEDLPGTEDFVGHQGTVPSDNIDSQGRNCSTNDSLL
How it was run: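 Cells (CHO, stable ADRB2 overexpression) incubated 18-20hr at 37C; compounds added from DMSO; agonist mix (1nM isoproterenol, 100uM IBMX, 25uM Ro-20-1724) added; 0.5hr RT; d2-cAMP and anti-cAMP-cryptate added; 1hr RT; 665/615 nm read.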

[15] = target: D(2) dopamine receptor (Homo sapiens) (UniProt P14416); test: Dopamine D2 receptor (DRD2) small molecule agonists, cell-based qHTS assay (AID 1963594); note: nearly all actives have a fitted effect of over 35% in size
Chain of D(2) dopamine receptor (Homo sapiens) (P14416 whole entry, looked up): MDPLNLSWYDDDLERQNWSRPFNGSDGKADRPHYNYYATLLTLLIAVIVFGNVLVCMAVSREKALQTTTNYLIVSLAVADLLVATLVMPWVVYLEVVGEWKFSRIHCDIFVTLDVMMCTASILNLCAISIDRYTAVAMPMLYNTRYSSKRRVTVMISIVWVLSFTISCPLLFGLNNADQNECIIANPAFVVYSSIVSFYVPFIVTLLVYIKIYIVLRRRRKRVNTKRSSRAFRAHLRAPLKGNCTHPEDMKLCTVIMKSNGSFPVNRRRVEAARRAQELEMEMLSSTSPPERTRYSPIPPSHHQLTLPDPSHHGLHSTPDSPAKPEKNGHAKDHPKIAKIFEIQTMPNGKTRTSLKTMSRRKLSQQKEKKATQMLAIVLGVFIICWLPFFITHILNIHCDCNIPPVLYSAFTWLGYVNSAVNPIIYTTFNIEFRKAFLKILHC
How it was run: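 HEK293 cells stably expressing human DRD2, pre-treated with PDE inhibitor Ro20-1724 (0.1 mM final) and compound 10 min at room temperature, then stimulated with NKH477 (200nM […]) for 30 min. cAMP read by HTRF (665/620 nm).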

[16] = target: D(2) dopamine receptor (Homo sapiens) (UniProt P14416); test: Dopamine D2 receptor (DRD2) small molecule antagonists, cell-based qHTS assay (AID 1963595; active = well fitted inhibition curve with a large enough effect in the signal ratio in the repeat runs, with a control signal flat; the % refers to the signal ratio)
How it was run: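 Cells were plated and grown for 24 h at 37 °C. Ro20-1724 (0.1 mM final) went in first, then compound for 10 min. NKH477 (200 nM) with quinpirole (12 nM) followed for 30 min at RT, then HTRF detection reagents for 1 h.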

For COc1cc(C(=O)NC2CCCNC2)cc(OC)c1OC (centres undefined), the Potency [1] was “inactive”, the Potency [2] was “inactive” and the Potency [3] was “inactive”. For the same molecule, the outcome [4] was “inactive”, the outcome [5] was “inactive” and the Potency [6] was “inactive”. For the same molecule, the Potency [7] was “inactive”, the Potency [8] was “inactive” and the Potency [9] was “inactive”. For the same molecule, the Potency [10] was “inactive”, the Potency [11] was “inactive” and the Potency [12] was “inactive”. For the same molecule, the Potency [13] was “inactive”, the Potency [14] was “inactive” and the Potency [15] was “inactive”. For the same molecule, the Potency [16] was “inactive”.

For Nc1nc2c(ncn2COCCO)c(=O)[nH]1, the Potency [1] was “inactive”, the Potency [2] was “inactive” and the Potency [3] was “inactive”. The outcome [4] was “inactive”, the outcome [5] was “inactive” and the Potency [6] was “inactive”. The Potency [7] was “inactive”, the Potency [8] was “inactive” and the Potency [9] was “inactive”. The Potency [10] was “inactive”, the Potency [11] was “inactive” and the Potency [12] was “inactive”. The Potency [13] was “inactive”, the Potency [14] was “inactive” and the Potency [15] was “inactive”.

In the case of CCn1cc(C(=O)O)c(=O)c2cnc(N3CCCC3)nc21, the activity change, negative = cytotoxicity [1] is reported as -0.789% [at 8.39 µM], the activity, positive = activation [2] is reported as 0.384% [at 8.39 µM] and the activity change [3] is reported as -1.43% [at 5.22 µM, hits give high values]. The activation [4] was 2.91% [at 6.97 µM], the activation [5] was 0.533% [at 5.23 µM] and the activation [6] was 10.8% [at 5.99 µM]. For the same molecule, the activation [7] was -0.037% [at 5.99 µM], the activity change, negative = cytotoxicity [8] was 17.3% [at 5.99 µM] and the activity change, negative = cytotoxicity [9] was -0.816% [at 5.99 µM]. It also gave an activity change, negative = cytotoxicity [10] of -0.227% [at 5.99 µM], an activation [11] of 1.25% [at 5.99 µM] and an activation [12] of -3.86% [at 8.39 µM]. It also gave an activity change, negative = inhibition [13] of -10.5% [at 8.39 µM], an activity change, negative = inhibition [14] of -0.194% [at 8.39 µM] and an activation [15] of 1.32% [at 8.39 µM]. It also gave an activity change, negative = inhibition [16] of 2.86% [at 8.38 µM].

With CO[C@@]1(NC(=O)CSCC#N)C(=O)N2C(C(=O)O)=C(CSc3nnnn3C)CS[C@@H]21 the Potency [1] was “inactive”, the Potency [2] was “inactive” and the Potency [3] was “inactive”. The outcome [4] was “inactive”, the outcome [5] was “inactive” and the Potency [6] was “inactive”. The Potency [7] was “inactive”, the Potency [8] was “inactive” and the Potency [9] was “inactive”. The Potency [10] was “inactive”, the Potency [11] was “inactive” and the Potency [12] was “inactive”. For the same molecule, the Potency [13] was “inactive”, the Potency [14] was “inactive” and the Potency [15] was “inactive”.

With Oc1c(I)cc(I)c2cccnc12 the Potency [1] was “inactive”, the Potency [2] was “inactive” and the Potency [3] was “inactive”. For the same molecule, the outcome [4] was “inactive”, the outcome [5] was “inactive” and the Potency [6] was “inactive”. For the same molecule, the Potency [7] was “inactive”, the Potency [8] was “inactive” and the Potency [9] was “inactive”. The Potency [10] was “inactive”, the Potency [11] was “inactive” and the Potency [12] was “inactive”. For the same molecule, the Potency [13] was “inactive”, the Potency [14] was “inactive” and the Potency [15] was “inactive”. For the same molecule, the Potency [16] was “inactive”.

For Cc1[nH]cnc1CN1CCc2c(c3ccccc3n2C)C1=O, the Potency [1] was “inactive”, the Potency [2] was “inactive” and the Potency [3] was “inactive”. The outcome [4] was “inactive”, the outcome [5] was “inactive” and the Potency [6] was “inactive”. The Potency [7] was “inactive”, the Potency [8] was “inactive” and the Potency [9] was “inactive”. For the same molecule, the Potency [10] was “inactive”, the Potency [11] was “inactive” and the Potency [12] was “inactive”. The Potency [13] was “inactive”, the Potency [14] was “inactive” and the Potency [16] was “inactive”.

For O=c1[nH]c(=O)n([C@H]2C[C@H](O)[C@@H](CO)O2)cc1I, the Potency [1] was “inactive”, the Potency [2] was “inactive” and the Potency [3] was “inactive”. The outcome [4] was “inactive”, the outcome [5] was “inactive” and the Potency [6] was “inactive”. For the same molecule, the Potency [7] was “inactive”, the Potency [8] was “inactive” and the Potency [9] was “inactive”. For the same molecule, the Potency [10] was “inactive”, the Potency [11] was “inactive” and the Potency [12] was “inactive”. For the same molecule, the Potency [13] was “inactive”, the Potency [14] was “inactive” and the Potency [15] was “inactive”. The Potency [16] was “inactive”.

For CC(C)[C@H](N)C(=O)OCCOCn1cnc2c(=O)[nH]c(N)nc21, the Potency [1] was “inactive”, the Potency [2] was “inactive” and the Potency [3] was “inactive”. For the same molecule, the outcome [4] was “inactive”, the outcome [5] was “inactive” and the Potency [6] was “inactive”. For the same molecule, the Potency [7] was “inactive”, the Potency [8] was “inactive” and the Potency [9] was “inactive”. The Potency [10] was 1780 nM (active), the Potency [11] was “inactive” and the Potency [12] was “inactive”. For the same molecule, the Potency [13] was “inactive”, the Potency [14] was “inactive” and the Potency [16] was “inactive”.
